This note sets out measurements from PubChem BioAssay (Tox21).

Several values for one entry are separate records, joined by “and”; a condition that tells them apart may be missing. Equal values may be shown once. Results filed as inconclusive are left out. A structure can be active in one record and inactive in another. Activity calls are given as the source filed them. The call rests on the fitted dose curve; in most records, active means well fitted cell-killing curve with a large enough effect in the repeat runs; inconclusive means weak or mixed curves, or effect the other way; inactive means no such curve, though single readings can be large or run the other way.
On the % scale 0 is the no-effect control and ±100 the full control effect; potency means the concentration at half of the fitted maximal effect.

A short description of the assay: qHTS assay to identify small molecule antagonists of the thyroid receptor (TR) signaling pathway - cell viability counter screen (AID 743064). Further: nearly all actives have a fitted effect of over 50% in size. As to conditions: GH3.TRE-Luc viability, CellTiter-Fluor, 24 h; series mostly up to 70.3 µM; activity change, negative = cytotoxic: at the top concentration. The method, boiled down: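 Rat GH3 pituitary tumor cells stably expressing two TR response elements driving luciferase were plated, rested 4 h, then dosed with library compounds and T3 (1 nM final). After 23.5 h at 37 °C, CellTiter-Fluor was added for 30 min and fluorescence recorded.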
Background: Quantitative high-throughput screening tests each substance at several concentrations.
Turning to `C=N[C@@H](C(=O)N[C@@H]1C(=O)N2[C@@H]1SC(C)(C)[C@@H]2C(=O)O)c1ccccc1`, the “activity change, negative = cytotoxic” value was 20.9% (inactive).
Same read-out and setting: for `O=c1[nH]c(=O)n([C@H]2C[C@H](O)[C@@H](CO)O2)cc1/C=C/Br` the value was 29.6% (inactive).
For `C[C@H](O)CN(C)C`, the “activity change, negative = cytotoxic” value was 4.18% (inactive).
Consider `O=C1CC[C@@H](C(=O)N[C@H]2C[C@@H]2c2ccccc2)N1`, for which the “activity change, negative = cytotoxic” value was 23.1% (inactive).
In the case of `CC(C)C[C@H](NC(=O)[C@@H](COC(C)(C)C)NC(=O)[C@H](Cc1ccc(O)cc1)NC(=O)[C@H](CO)NC(=O)[C@H](Cc1c[nH]c2ccccc12)NC(=O)[C@H](Cc1cnc[nH]1)NC(=O)[C@@H]1CCC(=O)N1)C(=O)N[C@@H](CCCN=C(N)N)C(=O)N1CCC[C@H]1C(=O)NNC(N)=O`, the Potency result is “inactive”.
Take `NC[C@H]1O[C@H](O[C@H]2[C@H](O)[C@@H](O[C@H]3O[C@H](CO)[C@@H](O)[C@H](N)[C@H]3O)[C@H](N)C[C@@H]2N)[C@H](N)C[C@@H]1O`: the “activity change, negative = cytotoxic” value is 24.1% [at 32.5 µM] (inactive).
Regarding `FC(F)(F)COCC(F)(F)F`, the “activity change, negative = cytotoxic” value was 23.6% (inactive).
The same measure, in the same setting: for `NCC[C@H](O)C(=O)N[C@@H]1C[C@H](N)[C@@H](O[C@H]2O[C@H](CN)CC[C@H]2N)[C@H](O)[C@H]1O[C@H]1O[C@H](CO)[C@@H](O)[C@H](N)[C@H]1O` the value was 2.62% (inactive); for `NCC(O)CC(=O)O` (configuration not stated), 13.3% (inactive).
On the same count and under the same terms, the figure for `CNCC(=O)N[C@@H](CCCN=C(N)N)C(=O)N[C@H](C(=O)N[C@@H](Cc1ccc(O)cc1)C(=O)N[C@H](C(=O)N[C@@H](Cc1cnc[nH]1)C(=O)N1CCC[C@H]1C(=O)N[C@@H](C)C(=O)O)C(C)C)C(C)C` is 20.3% (inactive); for `CCC(NC(C)C)C(O)c1ccc(O)c(O)c1` (configuration not stated) it is 16.6% (inactive); for `CCCOC(=O)c1ccc(O)cc1` it is 32.9% (inactive).
On the same count and under the same terms, the figure for `CC12CCC(C[N+](C)(CCC[N+](C)(C)C)C1)C2(C)C` (configuration not stated) is 19.4% (inactive).
For `O=C1[O][Bi][O]c2ccccc21`, the “activity change, negative = cytotoxic” value was 11.5% (inactive).
On the same count and under the same terms, for `CC(=NCc1ccccc1)c1ccccc1O` the value was 14.7% (inactive).
The same measure, in the same setting: the figure for `C[C@H](NCCc1ccc(O)cc1)[C@H](O)c1ccc(O)cc1` is 6.82% (inactive).
Turning to `CCCC(CCC)C(=O)OC1C[C@H]2CC[C@@H](C1)[N+]2(C)C` (some centres not stated), the Potency result is “inactive”.
Take `CC(C)(S)C(=O)N[C@@H](CS)C(=O)O`: the Potency entry was “inactive”.
As to `NC(=O)[C@H]1O[C@@H](O)[C@H](O)[C@@H](O)[C@@H]1O`, the “activity change, negative = cytotoxic” value was 13.4% (inactive).
Turning to `CCCCCCCCCCCCCC(=O)OCC(COP(=O)([O-])OCC[N+](C)(C)C)OC(=O)CCCCCCCCCCCCC` (configuration not stated), the “activity change, negative = cytotoxic” value was 13.2% (inactive).
On the same count and under the same terms, the figure for `CCN(CC)C(=O)c1cccnc1` is 18.2% (inactive).
Regarding `CC(C)(COP(=O)(O)OP(=O)(O)OC[C@H]1O[C@@H](n2cnc3c(N)ncnc32)[C@H](O)[C@@H]1OP(=O)(O)O)C(O)C(=O)NCCC(=O)NCCS` (some centres not stated), the “activity change, negative = cytotoxic” value was 17.1% (inactive).
Turning to `NC(=S)NS(=O)(=O)c1ccc(N)cc1`, the “activity change, negative = cytotoxic” value was -13.5% (inactive).
On the same count and under the same terms, for `c1ccc2cc3c4ccccc4c4ccccc4c3cc2c1` the value was 0.218% [at 95 µM] (inactive); for `C[S+](CC[C@H](N)C(=O)O)C[C@H]1O[C@@H](n2cnc3c(N)ncnc32)[C@H](O)[C@@H]1O` (some centres not stated), -6.64% (inactive); for `CC(C)(C)C(=O)OCC(=O)[C@H]1CC[C@H]2[C@@H]3CCC4=CC(=O)CC[C@]4(C)[C@H]3CC[C@]12C`, 16.1% (inactive).
Still for that read-out and setting: the figure for `CC(=O)Nc1ccc(OC(C)=O)cc1` is 3.88% (inactive).
Take `Cc1c(N)nc([C@H](CC(N)=O)NC[C@H](N)C(N)=O)nc1C(=O)N[C@H](C(=O)N[C@H](C)[C@@H](O)[C@H](C)C(=O)N[C@H](C(=O)NCCc1nc(-c2nc(C(=O)NCCCCN=C(N)N)cs2)cs1)[C@@H](C)O)[C@@H](O[C@@H]1O[C@@H](CO)[C@@H](O)[C@H](O)[C@@H]1O[C@H]1O[C@H](CO)[C@@H](O)[C@H](OC(N)=O)[C@@H]1O)c1cnc[nH]1`: the Potency result is “inactive and 4.22 µM (active)”.
Consider `CCOC(=O)COc1ccc2c(=O)cc(-c3ccccc3)oc2c1`, for which the Potency entry is “inactive”.
Turning to `CO/N=C(\C(=O)N[C@@H]1C(=O)N2C(C(=O)[O-])=C(C[n+]3ccc(N)n3CCO)CS[C@H]12)c1csc(N)n1`, the “activity change, negative = cytotoxic” value was 14.9% (inactive).
For `NC(=O)CC[C@@H]1NC(=O)[C@H](Cc2ccccc2)NC(=O)[C@H](Cc2ccc(O)cc2)NC(=O)[C@@H](N)CSSC[C@@H](C(=O)N2CCC[C@H]2C(=O)N[C@@H](CCCN=C(N)N)C(=O)NCC(N)=O)NC(=O)[C@H](CC(N)=O)NC1=O`, the Potency entry was “inactive”.
As for `Cc1onc(-c2c(F)cccc2Cl)c1C(=O)N[C@@H]1C(=O)N2[C@@H]1SC(C)(C)[C@@H]2C(=O)O`, the Potency entry was “inactive”.
